Bioassay records: PubChem BioAssay, National Center for Advancing Translational Sciences (NCATS)
BRCA1 expr act: qHTS Assay to Identify Small Molecule Activators of BRCA1 Expression; AID 624202, 2012; 380,000 compounds, 1.1% hits; Potency, µM (top dose mostly 46.1 µM), for inactives: at the highest dose activation, actives largely listed as activators; MCF7-BRCA1-FFLuc reporter, luminescence, 48 h; response scale: scaled: vehicle 0%, 10 µM genistein 100%; also: potency is read from the fitted curve at half-maximal effect; nearly all actives have a fitted effect of over 80% in size
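Activators of BRCA1 expression were detected as increased firefly luciferase luminescence in engineered MCF7 cells after 48 h compound incubation. Signals were scaled to genistein 10 microM as full activation.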
p53 reactivator: qHTS assay for re-activators of p53 using a Luc reporter. H1299 p53-A138V BP100-luciferase reporter, luminescence, 24 h. Potency, µM (doses to about 92.2 µM), for the others: at the highest dose activity change, positive = activation, most hits filed as activators. 320,000 compounds, 0.063% hits. AID 504706, 2011; also: potency is read from the fitted curve at half-maximal effect; % of control where 0% means no effect; nearly all actives have a fitted effect of over 45% in size
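H1299 (p53-null), stable ts p53-A138V + BP100-Luc; 1000 cells/well, Opti-MEM/10% FBS; cpd 4 pt, 1:5; 24 h, 37 deg C, 5% CO2; detection reagent 10 min RT; luminescence.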
Giardia killer: Small Molecules that selectively kill Giardia lamblia: qHTS; Giardia lamblia trophozoite viability; activity change, % at 7.66 µM, hits read low; AID 540267, 2011; 340,000 compounds, 0.15% hits; in the data active = activity change below about -80%; inconclusive = between about -30% and that limit;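 also: parasites exposed to compound for two days anaerobically before the ATP read; % is scaled to controls: 0 for no effect and ±100 for the full control effect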
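Trophozoites 100 cells/well + cpd; 48 hrs, 37 deg C, anaerobic. ATPLite 1-Step added, 15-30 min RT, luminescence read (ATP-based viability).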
RORg inh: qHTS for inhibitors of ROR gamma transcriptional activity; 310,000 compounds, 5.4% hits; Nuclear receptor ROR-gamma (Mus musculus), P51450; Potency, µM (doses to about 53.6 µM), for the others: top-dose activity change, negative = inhibition, actives largely listed as inhibitors; Drosophila S2 Gal4-RORgamma UAS-luciferase reporter, 20 h; AID 2551, 2010; also: potency is read from the fitted curve at half-maximal effect; % is scaled to controls: 0 for no effect and ±100 for the full control effect; nearly all actives have a fitted effect of over 60% in size
Target sequence (P51450 whole entry, looked up, the tested form may be a part): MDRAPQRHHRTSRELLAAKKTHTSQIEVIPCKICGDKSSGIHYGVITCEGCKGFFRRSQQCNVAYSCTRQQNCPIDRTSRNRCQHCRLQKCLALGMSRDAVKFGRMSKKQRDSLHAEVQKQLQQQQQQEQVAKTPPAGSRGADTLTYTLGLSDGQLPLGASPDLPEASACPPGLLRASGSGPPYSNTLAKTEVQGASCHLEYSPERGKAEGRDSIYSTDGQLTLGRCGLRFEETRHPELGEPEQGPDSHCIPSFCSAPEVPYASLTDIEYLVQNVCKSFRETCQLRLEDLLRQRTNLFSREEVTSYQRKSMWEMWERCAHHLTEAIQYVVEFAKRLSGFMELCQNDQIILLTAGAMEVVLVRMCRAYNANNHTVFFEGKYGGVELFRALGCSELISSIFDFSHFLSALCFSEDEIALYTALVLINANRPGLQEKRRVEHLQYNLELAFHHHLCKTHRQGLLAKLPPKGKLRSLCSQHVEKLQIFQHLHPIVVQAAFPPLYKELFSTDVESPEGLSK
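Stable Schneider cell line, Gal4 DNA-binding domain fused to ROR gamma, UAS-luciferase. Cmpd 1 hr RT → CuSO4 700 uM final → 20 hr RT → luciferase reagent 10 min → luminescence.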
ELG1 repair inh: qHTS screen for small molecules that inhibit ELG1-dependent DNA repair in human embryonic kidney (HEK293T) cells expressing luciferase-tagged ELG1; HEK293T ELG1-luciferase reporter, luminescence, 16 h; DNA damage induced by 5-fluorouridine; Potency, µM (top dose mostly 46.1 µM), for the others: top-dose activity change, negative = inhibition, hits mostly inhibitors; 330,000 compounds, 2.3% hits; AID 504467, 2011; also: potency is read from the fitted curve at half-maximal effect; % is scaled to controls: 0 for no effect and ±100 for the full control effect; nearly all actives have a fitted effect of over 55% in size
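5-Fluorouridine DNA damage + compound/DMSO, 2,000 cells/well, 16 h, 37 °C/5% CO2. ONE-Glo, 30 min RT, luminescence. Readout = decrease in reporter signal.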
Gal4-VP16 FLuc: VP16 counterscreen qHTS for inhibitors of ROR gamma transcriptional activity; 310,000 compounds, 3.5% hits; Potency, µM (series often up to 53.6 µM), for inactives: at the highest dose activity, negative = inhibition, most hits filed as inhibitors; Drosophila S2 Gal4-VP16 UAS-luciferase, luminescence, 20 h;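 also: Gal4-VP16 expression switched on by copper sulfate through the metallothionein promoter; potency is read from the fitted curve at half-maximal effect; % is scaled to controls: 0 for no effect and ±100 for the full control effect; nearly all actives have a fitted effect of over 50% in size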
ELG1 FLuc counter: qHTS screen for small molecules that inhibit ELG1-dependent DNA repair: Hit Confirmation in Cell-Based Luciferin Assay | AID 624247, 2012 | shares compounds with ELG1 repair inh | cell-free firefly luciferase luminescence counter-screen, ViewLux | Potency, µM (highest dose often 46.1 µM), without a hit: top-dose activity change, negative = inhibition, actives largely listed as inhibitors | 350 compounds, 3% hits; also: potency is read from the fitted curve at half-maximal effect; % is scaled to controls: 0 for no effect and ±100 for the full control effect
ELG1-Luc inh: HTS assay for small molecules that inhibit ELG1-dependent DNA repair in human embryonic kidney (HEK293T) cells expressing luciferase-tagged ELG1: Hit Confirmation | shares compounds with ELG1 repair inh | HEK293T ELG1-luciferase levels, luminescence; cells co-treated with 5-fluorouridine | Potency, µM (doses to about 46.1 µM), without a hit: top-dose activity change, negative = inhibition, actives largely listed as inhibitors | 670 compounds, 68% hits; also: potency is read from the fitted curve at half-maximal effect; % is scaled to controls: 0 for no effect and ±100 for the full control effect; nearly all actives have a fitted effect of over 55% in size
ELG1 MMS Luc: MMS-stimulated human ELG1 repair inhibition, confirmed | Potency, µM (top dose mostly 46.1 µM), without a hit: at the top dose activity change, negative = inhibition, most hits filed as inhibitors | shares compounds with ELG1 repair inh | 670 compounds, 53% hits | HEK293T luciferase-tagged ELG1 level, MMS stimulated; also: potency is read from the fitted curve at half-maximal effect; % is scaled to controls: 0 for no effect and ±100 for the full control effect; nearly all actives have a fitted effect of over 60% in size
ELG1 5FU viab: qHTS screen for small molecules that inhibit ELG1-dependent DNA repair: Hit Confirmation with 5FU Viability. shares compounds with ELG1 repair inh. cell viability with 5-FU, ELG1-dependent repair. Potency, µM (highest dose often 46.1 µM), without a hit: top-dose activity change, negative = viability loss, actives largely listed as cytotoxic. 670 tested, under 10 active;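 also: ELG1-luc HEK293T cells cotreated with 5-fluorouridine at 10 µM final; potency is read from the fitted curve at half-maximal effect; viability measured 16 h after compound addition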
ELG1 MMS cell: qHTS screen for small molecules that inhibit ELG1-dependent DNA repair: Hit Confirmation with MMS Viability | Cell viability with MMS, ELG1-dependent DNA repair | Potency, µM (top dose mostly 46.1 µM), for the others: at the top dose activity change, negative = viability loss, actives largely listed as cytotoxic | AID 624251, 2012 | shares compounds with ELG1 repair inh | 670 compounds, 33% hits;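 also: ELG1-luc HEK293T cells co-treated with 10 µM MMS; potency is read from the fitted curve at half-maximal effect; viability read 16 h after compound addition; % is scaled to controls: 0 for no effect and ±100 for the full control effect; nearly all actives have a fitted effect of over 60% in size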
ELG1 unstim viab: qHTS screen for small molecules that inhibit ELG1-dependent DNA repair: Hit Confirmation with Unstimulated Viability Assay; shares compounds with ELG1 repair inh; AID 624252, 2012; cell viability counter-screen, unstimulated, luminescence; 900 compounds, 8% hits; Potency, µM (highest dose often 45.9 µM), for the others: top-dose activity change, negative = loss of viability, usual class: cytotoxic;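 also: potency is read from the fitted curve at half-maximal effect; compound exposure lasted 16 hours before reading; % is scaled to controls: 0 for no effect and ±100 for the full control effect; nearly all actives have a fitted effect of over 55% in size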
FLuc enzyme: qHTS screen for small molecules that inhibit ELG1-dependent DNA repair: Hit Confirmation in Biochemical Luciferin Assay. Potency, µM (series often up to 57.5 µM), without a hit: top-dose activity, negative = inhibition, most hits filed as inhibitors. purified firefly luciferase, luminescence counter-screen. shares compounds with ELG1 repair inh. 350 compounds, 10% hits; also: potency is read from the fitted curve at half-maximal effect; % is scaled to controls: 0 for no effect and ±100 for the full control effect
Starred values were filed as active, the others as inactive; ? = inconclusive; · = no result given. Hits are enriched below; roughly 7.6% of the tested compounds scored in any of these assays. Unless noted, calls follow the shape of the dose curve; as a rule, active = well fitted curve in the direction sought with a large enough effect; inconclusive = small, poorly fitted or top-dose-only effect, or another doubt; inactive = no such curve, though single readings can be large; an effect the other way counts as inactive or inconclusive.

SMILES | BRCA1 expr act | p53 reactivator | Giardia killer | RORg inh | ELG1 repair inh | Gal4-VP16 FLuc | ELG1 FLuc counter | ELG1-Luc inh | ELG1 MMS Luc | ELG1 5FU viab | ELG1 MMS cell | ELG1 unstim viab | FLuc enzyme
Cc1ccc(C(=O)OCc2ccc3c(c2)OCO3)cc1S(=O)(=O)N1CCCCC1 | -31.3% | 0.4% | -10.6 | 11.7% | ? | -5.7% | · | · | · | · | · | · | ·
CN(C)c1ccc(/C=C2\C=Cc3ccccc32)c(F)c1 | 5.5% | · | · | · | · | · | · | · | · | · | · | -3.9% | ·
Nc1ccc2nc(SCC(=O)N3CCN(c4ccccc4)CC3)sc2c1 | -50.1% | -2.3% | 12.1 | 28.4% | 2.59µM* | 3.9% | · | ? | 7.91µM* | -2.8% | 7.05µM* | ? | ·
CCOC(=O)c1cc(-c2ccccc2)nc2nc(N(CC)CC)sc12 | -69.7% | -6.5% | -0.8 | 22.6% | ? | ? | · | · | · | · | · | · | ·
Cc1[nH]n(-c2nc(-c3ccc(Cl)cc3)cs2)c(=O)c1N=Nc1ccc(O)cc1 | -78.0% | -2.3% | -1.0 | 10.4% | 4.11µM* | -5.0% | · | 15.8µM* | 15.8µM* | ? | 28.1µM* | ? | ·
Cc1ccc(-c2cc(C(F)F)n3ncc(C(=O)Nc4c(C)nn(Cc5c(Cl)cccc5Cl)c4C)c3n2)cc1 | -21.1% | -2.4% | 3.0 | -8.3% | 4.61µM* | -0.1% | -4.2% | 3.97µM* | 6.1% | ? | 2.0% | -4.6% | -5.1%
